Experimental findings from PubChem BioAssay (Tox21) are described below.

The nature of assay [1]: qHTS assay to identify small molecule agonists of H2AX (AID 1224845; active = well fitted activation curve with a large enough effect in the signal ratio in the repeat runs, not every such curve was filed as active; the % refers to the signal ratio). The method in brief:
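Wild-type CHO-K1 cells plated overnight, then exposed 3 hr at 37C to compounds at 15 concentrations (0.76% DMSO). Lysed, then HTRF anti-pH2AX(S139)-cryptate/anti-H2AX-d2 detection after 24 hr at room temperature; emissions 665 and 620 nm.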
(qHTS replaces the single test concentration by a dilution series.)

Assay [2] can be described thus: qHTS assay to identify small molecule agonists of the hypoxia (HIF-1) signaling pathway (AID 1224846; active = well fitted activation curve with a large enough effect in the signal ratio in the repeat runs, not every such curve was filed as active; the % refers to the signal ratio). The method in brief:
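Hypoxia-pathway activation was scored as increased beta-lactamase from an HRE-controlled reporter in ME-180 cells; plated at 2,000 cells per well with 0.5% dialyzed FBS, they were exposed 17 hrs to compounds and then given CCF4-AM.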

A short description of assay [3]: qHTS assay to identify small molecule agonists of H2AX - cell viability counter screen (AID 1224847; calls by dose curve; also: top concentration of the series differs between compounds; nearly all actives have a fitted effect of over 30% in size). The method in brief: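 CHO-K1 cells plated overnight at 37C, then exposed 3 h at 37C to compounds at 15 concentrations (0.76% DMSO final). Viability by CellTiter-Glo luminescence after 30 min at room temperature.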
Assay [4] can be described thus: qHTS RealTime-Glo MT Cell Viability Assay in HepG2 cells - 24 hour (AID 1224867). Also: nearly all actives have a fitted effect of over 50% in size. The method in brief: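 HepG2 cells (600/well) were dispensed with RealTime-Glo reagents, incubated 5 h at 37 °C, then treated with compounds in DMSO for up to 40 h. Nonlytic NanoLuc luminescence reflecting viable cells was read at each stated time point.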
A short description of assay [5]: qHTS RealTime-Glo MT Cell Viability Assay in HEK293 cells - 32 hour (AID 1224868). Also: top concentration of the series differs between compounds; nearly all actives have a fitted effect of over 50% in size. The method in brief: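 HEK293 cells seeded with NanoLuc/prosubstrate reagent, rested 5 h at 37 C, then dosed and kept at 37 C up to 40 h. Nonlytic real-time luminescence from viable cells read at 0, 8, 16, 24, 32 and 40 h.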
Assay [6] is described as follows: A CellTox Green Cytotoxicity Assay to monitor cytotoxicity in HEK293 cells - 0 hour (AID 1224869). Also: nearly all actives have a fitted effect of over 50% in size. The method in brief:
(§1)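 Seeding of HEK293 cells together with cytotoxicity dye preceded a 5 h incubation at 37 C/5% CO2. Test compounds in DMSO were then added and fluorescence monitored across 40 h.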

Assay [7] can be described thus: qHTS RealTime-Glo MT Cell Viability Assay in HepG2 cells - 40 hour (AID 1224870). Also: nearly all actives have a fitted effect of over 50% in size. The method in brief: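 HepG2 cells mixed with RealTime-Glo MT reagents (NanoLuc plus cell-permeant prosubstrate) were seeded at 600 cells/well, incubated 5 h at 37 C/5% CO2, then pinned with compounds in DMSO; nonlytic luminescence tracked viability during 40 h treatment.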
Assay [8] in a line: A CellTox Green Cytotoxicity Assay to monitor cytotoxicity in HEK293 cells - 40 hour (AID 1224871). Also: nearly all actives have a fitted effect of over 45% in size. Also: potency is read from the fitted curve at half-maximal effect. The method in brief: as §1

Unmarked numbers belong to inactive results. Records with an inconclusive call do not appear. The source made the active and inactive calls. Unless noted, calls follow the shape of the dose curve; as a rule, active = well fitted curve in the direction sought with a large enough effect in the repeat runs; inconclusive = weak or mixed curves; inactive = no such curve, though single readings can be large; an effect the other way counts as inactive or inconclusive.

For the compound `c1ccc(N2CCNCC2)cc1`, the Potency result in assay [1], in assay [3], in assay [4], in assay [5], in assay [6] and in assay [7] was “inactive” throughout. Besides, the Potency entry in assay [8] was “inactive”. Also, the result in assay [2] was inactive.

With `Clc1ccccc1N1CCNCC1`, the Potency result in assay [1], in assay [3], in assay [4], in assay [5], in assay [7] and in assay [8] was “inactive” in each case. The result in assay [2] was inactive.

For `CC(C)NCC(O)c1ccc(N)c(C#N)c1` (stereo not drawn), the Potency result in assay [1], in assay [3], in assay [4], in assay [5], in assay [7] and in assay [8] was “inactive” throughout. Besides, the call in assay [2] was inactive.

In the case of `COc1ncc(F)c2nc(S(=O)(=O)Nc3c(F)cccc3F)nn12`, the Potency entry in assay [1], in assay [3], in assay [4], in assay [5] and in assay [7] was “inactive” each time. The compound was classed as inactive in assay [2]. Also, in assay [8], the Potency was 13.9 µM (active).

`[Cl][Sn]([Cl])([Cl])[Cl]`: the Potency entry in assay [1], in assay [3], in assay [4] and in assay [7] was “inactive” each time. Also, in assay [2], the compound was called inactive.

Take `ClC(Cl)(Cl)C(Cl)(Cl)Cl`: the Potency result in assay [1], in assay [3], in assay [4], in assay [5], in assay [7] and in assay [8] was “inactive” in each case. The compound was called inactive in assay [2].

Regarding `O=C(O)C(Br)CBr` (stereo not drawn), the Potency entry in assay [1], in assay [3], in assay [4], in assay [5], in assay [6] and in assay [7] was “inactive” in each case. In assay [8], the Potency result is “inactive”. Besides, the result in assay [2] was inactive.

`CCN(CC)c1nc(C)cc(OP(=S)(OC)OC)n1`: the Potency result in assay [1], in assay [3], in assay [4], in assay [5], in assay [7] and in assay [8] was “inactive” each time. Further, the compound was classed as inactive in assay [2].

As for `Cc1cccc(C#N)c1`, the Potency result in assay [1], in assay [3], in assay [4], in assay [5], in assay [6] and in assay [7] was “inactive” throughout. Moreover, the Potency result in assay [8] was “inactive”. In assay [2], the call was inactive.

For the compound `CCN(CC)C(C)C(=O)c1ccccc1` (stereo not drawn), the Potency result in assay [1], in assay [3], in assay [5], in assay [6], in assay [7] and in assay [8] was “inactive” in each case. In assay [2], the outcome was inactive.

Consider `CC1CN1P(=O)(N1CC1C)N1CC1C` (stereo not drawn), for which the Potency entry in assay [1], in assay [3], in assay [5], in assay [6], in assay [7] and in assay [8] was “inactive” in each case. Moreover, the compound was called inactive in assay [2].

Take `CCCCP(CCCC)CCCC`: the Potency entry in assay [1], in assay [3], in assay [4], in assay [5], in assay [7] and in assay [8] was “inactive” each time. Further, in assay [2], the outcome was inactive.

Regarding `Nc1cnn(-c2ccccc2)c(=O)c1Cl`, the Potency entry in assay [1], in assay [3], in assay [4], in assay [5], in assay [6] and in assay [7] was “inactive” each time. For the same compound, the Potency result in assay [8] was “inactive”. Moreover, in assay [2], the result was inactive.

For `Nc1n[nH]c(N)n1`, the Potency entry in assay [1], in assay [3], in assay [4], in assay [6] and in assay [7] was “inactive” throughout. Also, in assay [2], the result was inactive.

Turning to `Cc1coc2c1CCC(C)C2` (stereo not drawn), the Potency entry in assay [1], in assay [3], in assay [4], in assay [5], in assay [6] and in assay [7] was “inactive” each time. For the same compound, the Potency entry in assay [8] was “inactive”. For the same compound, the compound was classed as inactive in assay [2].

As to `CC(C)[N+](=O)[O-]`, the Potency result in assay [1], in assay [3], in assay [4], in assay [5], in assay [6] and in assay [7] was “inactive” each time. The Potency entry in assay [8] is “inactive”. Besides, the outcome in assay [2] was inactive.

For `O=P(O)(Oc1ccccc1)Oc1ccccc1`, the Potency entry in assay [1], in assay [3], in assay [4], in assay [5], in assay [7] and in assay [8] was “inactive” each time. Moreover, the compound was classed as inactive in assay [2].

`O=C(Oc1ccc(Br)cc1)N1CCN2CCC1CC2`: the Potency entry in assay [1], in assay [3], in assay [4], in assay [5], in assay [7] and in assay [8] was “inactive” in each case. For the same compound, in assay [2], the compound was called inactive.

Take `O=NN1CCCCC1`: the Potency entry in assay [1], in assay [3], in assay [4], in assay [5], in assay [6] and in assay [7] was “inactive” each time. Also, the Potency result in assay [8] is “inactive”. Moreover, in assay [2], the outcome was inactive.

As to `c1cc2c(c(N3CCNCC3)c1)OCCO2`, the Potency entry in assay [1], in assay [3], in assay [4], in assay [5], in assay [7] and in assay [8] was “inactive” throughout. Further, the result in assay [2] was inactive.

On to `O=C(O)c1ccc2[nH]cc(CCCCN3CC=C(c4ccccc4)CC3)c2c1`, for which the Potency result in assay [1], in assay [3], in assay [4], in assay [5], in assay [7] and in assay [8] was “inactive” in each case. For the same compound, the compound was classed as inactive in assay [2].

For the compound `CCN(Cc1ccc(Cl)nc1)/C(=C/[N+](=O)[O-])NC`, the Potency result in assay [1], in assay [3], in assay [5], in assay [6], in assay [7] and in assay [8] was “inactive” in each case. In addition, the result in assay [2] was inactive.

For the compound `CNC(=O)O/N=C(\C)SC`, the Potency entry in assay [1], in assay [3], in assay [5], in assay [6], in assay [7] and in assay [8] was “inactive” in each case. For the same compound, in assay [2], the compound was called inactive.

Regarding `CC(C=O)Cc1ccc2c(c1)OCO2` (stereo not drawn), the Potency result in assay [1], in assay [3], in assay [4], in assay [5] and in assay [7] was “inactive” each time. Moreover, in assay [2], the call was inactive.

On to `CC(C1CC1)C(O)(Cn1cncn1)c1ccc(Cl)cc1` (stereo not drawn), for which the Potency result in assay [1], in assay [3], in assay [4], in assay [6], in assay [7] and in assay [8] was “inactive” each time. The outcome in assay [2] was inactive.
